Inconclusive results are not listed. Calls of active or inactive are those of the source. Calls come from the whole dose curve; as a rule, active = well fitted curve in the direction sought with a large enough effect; inconclusive = small, poorly fitted or top-dose-only effect, or another doubt; inactive = no such curve, though single readings can be large; an effect the other way counts as inactive or inconclusive.
How the values were obtained:
HACAT = test: qHTS assay to identify novel small-molecules to repurpose for Merkel cell carcinoma treatment (AID 1296009); settings: MCC and control cell lines, CellTiter-Glo viability, 72 h; at 44.8 µM (top of the series) unless noted; note: nearly all actives have a fitted effect of over 60% in size
Outline: (§1)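 Dose-response viability screen; 72 hr exposure at 37 degree celsius; CellTiter-Glo added, 10 min room temperature, luminescence read; RLUs scaled between no-cell and DMSO wells.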

NIH3T3 = test: as above; settings: MCC and control cell lines, CellTiter-Glo viability, 72 h; at 44.8 µM (top of the series) unless noted
Outline: as §1

C33A = test: Primary qHTS to identify gynecologic anti-cancer compounds using libraries of approved drugs and bioactive compounds (AID 1345084); settings: Gynecologic cancer cell panel viability, ATPlite luminescence, 48 h; series mostly up to 57.5 µM; note: % is set by controls: 0 for no effect and ±100 for the full control effect; nearly all actives have a fitted effect of over 55% in size
Outline: (§2)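 Measured: luminescence after ATPlite addition (15 min, RT). Exposure: 48 h, 37 C, 5% CO2.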

CAOV3 = test: as above; settings: Gynecologic cancer cell panel viability, ATPlite luminescence, 48 h; series mostly up to 57.5 µM
Outline: as §2

CASKI = test: as above; settings: Gynecologic cancer cell panel viability, ATPlite luminescence, 48 h; series mostly up to 57.5 µM
Outline: as §2

Es-2 = test: as above; settings: Gynecologic cancer cell panel viability, ATPlite luminescence, 48 h; series mostly up to 57.5 µM
Outline: as §2

HeLa = test: as above; settings: Gynecologic cancer cell panel viability, ATPlite luminescence, 48 h; series mostly up to 57.5 µM
Outline: as §2

Hek293T = test: as above; settings: Gynecologic cancer cell panel viability, ATPlite luminescence, 48 h, control line for the selectivity index; series mostly up to 57.5 µM
Outline: as §2

JEG-3 = test: as above; settings: Gynecologic cancer cell panel viability, ATPlite luminescence, 48 h; series mostly up to 57.5 µM
Outline: as §2

OV90 = test: as above; settings: Gynecologic cancer cell panel viability, ATPlite luminescence, 48 h; series mostly up to 57.5 µM
Outline: as §2

PA-1 = test: as above; settings: Gynecologic cancer cell panel viability, ATPlite luminescence, 48 h; series mostly up to 57.5 µM
Outline: as §2

SKOV3 = test: as above; settings: Gynecologic cancer cell panel viability, ATPlite luminescence, 48 h; series mostly up to 57.5 µM
Outline: as §2

Tov-21-G = test: as above; settings: Gynecologic cancer cell panel viability, ATPlite luminescence, 48 h; series mostly up to 57.5 µM
Outline: as §2

Tov112D = test: as above; settings: Gynecologic cancer cell panel viability, ATPlite luminescence, 48 h; series mostly up to 57.5 µM
Outline: as §2

CC(=O)O[C@@H]1[C@H](O[C@@H]2OC[C@](O)(CO)[C@H]2O)[C@@H](O[C@@H]2O[C@@H](C)[C@H](O)[C@@H](O[C@@H]3O[C@H](CO)[C@@H](O)[C@H](O)[C@H]3O)[C@H]2O)[C@H](OC(=O)[C@]23CCC(C)(C)C[C@H]2C2=CCC4[C@@]5(C)C[C@H](O)[C@H](O[C@@H]6O[C@H](C(=O)O)[C@@H](O)[C@H](O)[C@H]6O)[C@@](C)(C(=O)O)C5CC[C@@]4(C)[C@]2(C)CC3)O[C@@H]1C (stereo partly drawn)
inactive: outcome (HACAT) inactive [at 9.27 µM] | outcome (NIH3T3) inactive [at 9.27 µM] | activity change, negative = cytotoxicity (C33A) -1.36% [at 6.55 µM] | activity change, negative = cytotoxicity (CAOV3) 22.8% [at 6.55 µM] | activity change, negative = cytotoxicity (CASKI) 2.72% [at 6.55 µM] | activity change, negative = cytotoxicity (Es-2) 1.19% [at 6.55 µM] | activity change, negative = cytotoxicity (HeLa) -1.07% [at 6.55 µM] | activity change, negative = cytotoxicity (Hek293T) 4.41% [at 6.55 µM] | activity change, negative = cytotoxicity (JEG-3) -1.98% [at 6.55 µM] | activity change, negative = cytotoxicity (OV90) 0.0108% [at 6.55 µM] | activity change, negative = cytotoxicity (PA-1) 3.28% [at 6.55 µM] | activity change, negative = cytotoxicity (SKOV3) 27% [at 6.55 µM] | activity change, negative = cytotoxicity (Tov-21-G) 0.936% [at 6.55 µM] | activity change, negative = cytotoxicity (Tov112D) -2.6% [at 6.55 µM]

C=C[C@@]1(C)CCC2=C([C@H]1OC(C)=O)[C@H](OC(C)=O)CC1[C@](C)(C(=O)OC)CC[C@H](OC(C)=O)[C@]21C (stereo partly drawn)
inactive: outcome (HACAT) inactive [at 17.4 µM] | outcome (NIH3T3) inactive [at 17.4 µM] | Potency (C33A) | Potency (CAOV3) | outcome (CASKI) | Potency (Es-2) | Potency (HeLa) | Potency (Hek293T) | Potency (JEG-3) | Potency (OV90) | Potency (PA-1) | Potency (SKOV3) | Potency (Tov-21-G) | Potency (Tov112D)

CC1(C)CC2C(O)C3=C(CC(C)(O)C2C1)C(=O)OC3 (stereo not drawn)
inactive: outcome (HACAT) | outcome (NIH3T3) | Potency (C33A) | Potency (CAOV3) | outcome (CASKI) | Potency (Es-2) | Potency (HeLa) | Potency (Hek293T) | Potency (JEG-3) | Potency (OV90) | Potency (PA-1) | Potency (SKOV3) | Potency (Tov-21-G) | Potency (Tov112D)

Nc1c(-c2ccccc2)nc(Cl)c2c(O)n[nH]c(=O)c12
inactive: outcome (HACAT) | outcome (NIH3T3) | Potency (C33A) | Potency (CAOV3) | outcome (CASKI) | Potency (Es-2) | Potency (HeLa) | Potency (Hek293T) | Potency (JEG-3) | Potency (OV90) | Potency (PA-1) | Potency (Tov-21-G) | Potency (Tov112D)

COc1cc(C2CC(=O)Nc3c2cc(Br)c2ccccc32)cc(OC)c1OC (stereo not drawn)
inactive: outcome (HACAT) | outcome (NIH3T3) | Potency (C33A) | Potency (CAOV3) | outcome (CASKI) | Potency (Es-2) | Potency (HeLa) | Potency (Hek293T) | Potency (JEG-3) | Potency (OV90) | Potency (PA-1) | Potency (Tov-21-G) | Potency (Tov112D)

COc1cc(C(=O)OC[C@H]2O[C@@H](OC(C)(C)C(=O)O)[C@H](O)[C@@H](O)[C@@H]2O)cc(OC)c1O
inactive: outcome (HACAT) inactive [at 17.4 µM] | outcome (NIH3T3) inactive [at 17.4 µM] | Potency (C33A) | Potency (CAOV3) | outcome (CASKI) | Potency (Es-2) | Potency (HeLa) | Potency (Hek293T) | Potency (JEG-3) | Potency (OV90) | Potency (PA-1) | Potency (Tov-21-G) | Potency (Tov112D)

C[C@@H]1O[C@@H](O[C@H]2[C@@H]3C=CO[C@@H](O[C@@H]4O[C@H](CO)[C@@H](O)[C@H](O)[C@H]4O)[C@@H]3[C@@]3(CO)O[C@@H]23)[C@H](O)[C@H](OC(=O)/C=C/c2ccc(O)c(O)c2)[C@H]1O
inactive: outcome (HACAT) inactive [at 17.4 µM] | outcome (NIH3T3) inactive [at 17.4 µM] | Potency (C33A) | Potency (CAOV3) | outcome (CASKI) | Potency (Es-2) | Potency (HeLa) | Potency (Hek293T) | Potency (JEG-3) | Potency (OV90) | Potency (PA-1) | Potency (Tov-21-G)

CC/C=C\CC1C(CC(=O)O)CCC1OC1OC(CO)C(O)C(O)C1O (stereo not drawn)
inactive: outcome (HACAT) | outcome (NIH3T3) | Potency (C33A) | Potency (CAOV3) | outcome (CASKI) | Potency (Es-2) | Potency (HeLa) | Potency (Hek293T) | Potency (JEG-3) | Potency (OV90) | Potency (PA-1) | Potency (Tov-21-G) | Potency (Tov112D)

CC1(C)CC(NC(=O)C(=O)Nc2ccc(Cl)cc2)CC(C)(C)N1
inactive: outcome (HACAT) | outcome (NIH3T3) | Potency (C33A) | Potency (CAOV3) | outcome (CASKI) | Potency (Es-2) | Potency (HeLa) | Potency (Hek293T) | Potency (JEG-3) | Potency (OV90) | Potency (PA-1) | Potency (Tov-21-G) | Potency (Tov112D)

C=C1Cc2c(Cl)cc3[nH]c4c5c3c2[C@@]2(O)[C@@H]1C[C@@H]2C(C)(C)O[C@H]5C1CC[C@@]2(O)[C@@]35O[C@@H]3[C@H]3OC(C)(C)[C@H]3O[C@H]5CC[C@]2(C)[C@@]41C (stereo partly drawn)
inactive: outcome (HACAT) inactive [at 17.4 µM] | outcome (NIH3T3) inactive [at 17.4 µM] | Potency (C33A) | Potency (CAOV3) | outcome (CASKI) | Potency (Es-2) | Potency (HeLa) | Potency (Hek293T) | Potency (JEG-3) | Potency (OV90) | Potency (PA-1) | Potency (Tov-21-G) | Potency (Tov112D)

CC1OC(O[C@@H]2[C@H](O)[C@@H](OC3OC(CO)C(O)C(O)C3O)[C@H](OC(=O)[C@]34CCC(C)(C)C[C@H]3C3=CCC5[C@@]6(C)CC[C@H](O[C@@H]7O[C@H](C(=O)O)[C@@H](O)[C@H](O[C@@H]8OC[C@@H](O)[C@H](O)[C@H]8O)[C@H]7O[C@@H]7O[C@H](CO)[C@H](O)[C@H](O)[C@H]7O)[C@@](C)(C=O)C6CC[C@@]5(C)[C@]3(C)C[C@H]4O)O[C@@H]2C)C(O)C(O)C1OC1OCC(O)C(O)C1O (stereo partly drawn)
inactive: outcome (HACAT) inactive [at 4.96 µM] | outcome (NIH3T3) inactive [at 4.96 µM] | activity change, negative = cytotoxicity (C33A) 2.44% [at 6.55 µM] | activity change, negative = cytotoxicity (CAOV3) 8.46% [at 6.55 µM] | activity change, negative = cytotoxicity (CASKI) 4.43% [at 6.55 µM] | activity change, negative = cytotoxicity (Es-2) -4.12% [at 6.55 µM] | activity change, negative = cytotoxicity (HeLa) 23.9% [at 6.55 µM] | activity change, negative = cytotoxicity (Hek293T) 0.666% [at 6.55 µM] | activity change, negative = cytotoxicity (JEG-3) 2.9% [at 6.55 µM] | activity change, negative = cytotoxicity (OV90) -6.72% [at 6.55 µM] | activity change, negative = cytotoxicity (PA-1) 8.3% [at 6.55 µM] | activity change, negative = cytotoxicity (Tov-21-G) -1.56% [at 6.55 µM] | activity change, negative = cytotoxicity (Tov112D) 1.65% [at 6.55 µM]

CC1CCC2(NC1)OC1C(O)C3C4CCC5CC(O[C@@H]6O[C@H](CO)[C@@H](O)[C@H](O)[C@H]6O[C@@H]6O[C@@H](C)[C@H](O)[C@@H](O)[C@H]6O)CCC5(C)C4CCC3(C)C1C2C (stereo partly drawn)
inactive: outcome (HACAT) inactive [at 17.4 µM] | outcome (NIH3T3) inactive [at 17.4 µM] | Potency (C33A) | Potency (CAOV3) | outcome (CASKI) | Potency (Es-2) | Potency (HeLa) | Potency (Hek293T) | Potency (JEG-3) | Potency (OV90) | Potency (PA-1) | Potency (Tov-21-G) | Potency (Tov112D)

Reference: PubChem BioAssay (NCATS)
